PubChem BioAssay (EPA / NIEHS)
Records with an inconclusive call do not appear. Calls of active or inactive are those of the source. How the source made its calls: active means hit-call score of the fitted dose curve at least 0.9, where 1 is the maximum; inconclusive means response in the unintended direction; inactive means score below 0.9.

These compounds were tested against bovine Estrogen Receptor (ER), ESR1 (gene 407238) (UniProt P49884) (assay: NVS_NR_bER: NovaScreen (NVS) Nuclear Receptor Binding Assay for bovine Estrogen Receptor (ER) (AID 2283345);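 further: actives lower the bound radioligand count which means they displace the ER ligand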).
Description: NVS_NR_bER is a biochemical, single-readout assay that uses extracted gene-proteins from Bovine uterine membranes in a tissue-based cell-free assay. Measurements were taken 18 hours after chemical dosing in a 96-well plate.NVS_NR_bER is one of one assay component(s) measured or calculated from the NVS_NR_bER assay. It is designed to make measurements of radioligand binding, a form of binding reporter, as detected with scintillation counting signals by Lysate-based radiodetection technology.Data from the assay component NVS_NR_bER was analyzed into 1 assay endpoint. This assay endpoint, NVS_NR_bER, was analyzed in the positive analysis fitting direction relative to DMSO as the negative control and baseline of activity. Using a type of binding reporter, loss-of-signal activity can be used to understand changes in the binding as they relate to the gene ESR1. Furthermore, this assay endpoint can be referred to as a primary readout, because the performed assay has only produced 1 assay endpoint. To generalize the intended target to other relatable targets, this assay endpoint is annotated to the nuclear receptor intended target family, where the subfamily is steroidal.
Binding assays used specific radioligands (tritiated, iodinated) with non-radioactive competitive displacement ligands in agonist or antagonist protocols (as indicated) and various reference compounds and inhibitors to titrate specific binding to receptors and transporters. Most enzyme assays (CYPs, kinases, phosphatases, proteases, HDACs) used recombinant protein and specific substrates (fluorescence mostly, some colorimetric and radioactive) and inhibitors, followed by a biochemical separation of substrate and product. All assays for the biochemical HTS were initially run in duplicate at a single concentration (10 uM for CYP450 assays and 25 uM for all others). […] Each assay was run with positive and negative controls, and concurrent controls on every plate. The follow-up (secondary) screen tested active chemical-pairs in concentration series, as well as a few additional assays not tested in the primary screen, some selected negative inactives, and several cases re-run in the concentration series for confirmatory purposes.

bovine Estrogen Receptor (ER), ESR1 (gene 407238), sequence (P49884 whole entry, looked up): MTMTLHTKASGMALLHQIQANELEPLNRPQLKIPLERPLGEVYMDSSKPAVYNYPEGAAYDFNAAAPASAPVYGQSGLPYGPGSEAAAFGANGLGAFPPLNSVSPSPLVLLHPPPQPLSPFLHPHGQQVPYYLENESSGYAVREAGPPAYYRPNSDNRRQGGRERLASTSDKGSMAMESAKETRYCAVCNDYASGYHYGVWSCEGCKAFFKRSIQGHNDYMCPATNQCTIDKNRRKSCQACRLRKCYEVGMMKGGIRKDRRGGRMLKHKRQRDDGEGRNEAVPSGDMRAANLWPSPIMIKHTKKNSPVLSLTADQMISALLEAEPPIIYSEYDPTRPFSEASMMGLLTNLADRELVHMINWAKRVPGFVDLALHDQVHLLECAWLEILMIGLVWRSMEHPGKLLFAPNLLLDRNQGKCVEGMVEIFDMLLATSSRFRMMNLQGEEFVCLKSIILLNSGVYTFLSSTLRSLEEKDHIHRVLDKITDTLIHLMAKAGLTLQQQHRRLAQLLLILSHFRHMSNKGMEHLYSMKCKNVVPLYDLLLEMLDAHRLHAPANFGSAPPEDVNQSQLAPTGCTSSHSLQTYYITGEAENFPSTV

Which outcome does the source give for `Nc1cccc(S(=O)(=O)c2cccc(N)c2)c1` here?
Its outcome is “inactive”.

Which outcome does the source give for `NNc1nc(-c2ccc(N)cc2)cs1` here?
Its outcome is “inactive”.

Which outcome does the source give for `CC1=CCC2C(C1)C2(C)C` (configuration not stated) here?
The outcome was “inactive”.

With `C#C[C@]1(O)CC[C@H]2[C@@H]3CCC4=Cc5oncc5C[C@]4(C)[C@H]3CC[C@@]21C` as the compound, how does the outcome read?
Its outcome is “inactive”.

How did the outcome turn out when `c1cc(C(c2ccc(OCC3CO3)cc2)c2ccc(OCC3CO3)cc2)ccc1OCC1CO1` (configuration not stated) was run?
Its outcome is “inactive”.

Which AC50 does the source give for `CC1COc2ccccc2N1C(=O)C(Cl)Cl` (configuration not stated) here?
Its AC50 is 0.588 µM (active).

Which outcome does the source give for `C=CC(=O)OCC(O)COc1ccccc1` (configuration not stated) here?
The outcome was “inactive”.

Which outcome does the source give for `O=C(O)CCSCCC(=O)O` here?
The outcome was “inactive”.

`CN(C)c1ccc(O)c2c1C[C@H]1C[C@H]3[C@H](N(C)C)C(=O)C(C(N)=O)=C(O)[C@@]3(O)C(=O)C1=C2O` was tested. Which outcome did it give?
The outcome was “inactive”.

For `CC(C)=CCO`, which outcome is on record?
Its outcome is “inactive”.

Which outcome does the source give for `CC(C)c1cccc(O)c1` here?
The outcome was “inactive”.

Which outcome does the source give for `CC(C)C(C)(C)C(C)(C)C(C)(C)S` here?
The outcome was “inactive”.

With `CCCCCCCCC=O` as the compound, how does the outcome read?
The outcome was “inactive”.

With `CN(CCOc1ccc(CC2SC(=O)NC2=O)cc1)c1ccccn1` (configuration not stated) as the compound, how does the outcome read?
The outcome was “inactive”.

For `CNCCCC12CCC(c3ccccc31)c1ccccc12`, which outcome is on record?
Its outcome is “inactive”.

With `CCCCCCCCCC=O` as the compound, how does the outcome read?
The outcome was “inactive”.

How did the outcome turn out when `CCCc1c(OCCCOc2ccc(OCC(=O)O)cc2)ccc(C(C)=O)c1O` was run?
Its outcome is “inactive”.

`CC(=O)[C@H]1CC[C@H]2[C@@H]3CC=C4C[C@@H](O)CC[C@]4(C)[C@H]3CC[C@]12C` was tested. Which outcome did it give?
The outcome was “inactive”.

`CC(C)(C)C(=O)c1ccccc1` was tested. Which outcome did it give?
The outcome was “inactive”.

How did the outcome turn out when `NC(=O)Nc1ccc(Cl)cc1` was run?
The outcome was “inactive”.

For `O=Nc1ccc(Nc2ccccc2)cc1`, which outcome is on record?
Its outcome is “inactive”.

`Cc1cc(C2(c3cc(C)c(O)cc3C)OS(=O)(=O)c3ccccc32)c(C)cc1O` was tested. Which AC50 did it give?
Its AC50 is 10.6 µM (active).
